For orientation: inhibition means the drop in the measured response relative to a control, in per cent.

Out of some 1,400 compounds screened, about 210 (15%) were called active. Rule as the data show it: active = inhibition mostly above about 39% (no sharp cut-off); inactive = mostly below about 34%. Not all results are given here.

Among the data in PubChem BioAssay AID624319 (Sanford-Burnham Center for Chemical Genomics, 2012) are inhibition values, retold here.

Sentrin-specific protease 8 (Homo sapiens), sequence (Q96LD8 whole entry, looked up): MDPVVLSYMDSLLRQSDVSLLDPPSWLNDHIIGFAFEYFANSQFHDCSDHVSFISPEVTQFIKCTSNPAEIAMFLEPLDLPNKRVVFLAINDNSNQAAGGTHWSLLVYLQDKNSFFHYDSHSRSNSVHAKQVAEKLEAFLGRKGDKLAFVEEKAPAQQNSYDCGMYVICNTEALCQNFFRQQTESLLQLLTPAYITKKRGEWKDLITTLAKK

The test has as its target Sentrin-specific protease 8 (Homo sapiens) (UniProt Q96LD8). Nature of the test: human SENP8 protease inhibitors, confirmation, biochemical, Nedd8 protein substrate, single concentration (AID 624319). The note with it: purified SENP8, Nedd8-AMC/pro-Nedd8 cleavage fluorescence, 30 min; at 25 µM; stronger effect = higher value.
Regarding `CCc1ccccc1NC1c2ccccc2C(=O)N1c1cccnc1` (stereo not drawn), the inhibition is 12.2% (inactive).

Take `O=C(c1ccccc1)N1CCN(c2ccc([N+](=O)[O-])c(NCc3ccco3)c2)CC1`: the inhibition is 14.3% (inactive). In the case of `CCOc1ccc(C(c2c(C)[nH][nH]c2=O)c2c(C)[nH][nH]c2=O)cc1OCC` it was 2.47% (inactive). With `O=C1Nc2ccc([N+](=O)[O-])cc2C1=Nc1cccc(CO)c1`, the inhibition was 76.8% (active). Take `COc1ccc(-c2nnco2)cc1OC`: the inhibition was 14.3% (inactive). The figure for `Nn1cnnc1N/N=C/c1cc([N+](=O)[O-])c(Cl)cc1Cl` is 16.6% (inactive); for `O=[N+]([O-])c1ccc(N2CCSCC2)cc1O` it is 22.9% (inactive).

On to `Cc1ccc(C(=O)c2ccc(N3CCN(C)CC3)c([N+](=O)[O-])c2)cc1`, for which the inhibition is 14.5% (inactive). Regarding `Cc1ccc(NS(=O)(=O)c2ccc(N/N=C/c3ccccc3OCC(=O)O)c([N+](=O)[O-])c2)c(C)c1`, the inhibition was 29.4% (inactive). The figure for `COC(=O)C1=C(C(=O)c2ccc(C)cc2)C(c2ccccc2)n2nnnc2N1` (stereo not drawn) is 18.1% (inactive); for `O=C(NC(=S)N1CCCCC1c1cccnc1)c1ccccc1` (stereo not drawn) it is 8.53% (inactive). The figure for `CCOC(=O)c1ccc(N2C(=O)CC(N(C)Cc3ccccc3)C2=O)cc1` (stereo not drawn) is 18.6% (inactive). With `COC(=O)CCCC1=CC2=CC(=O)C(C)(OC(=O)c3cccs3)C(=O)C2=CN1CC(C)C` (stereo not drawn), the inhibition is 52.7% (active). In the case of `CC(=O)N1CCN(S(=O)(=O)c2cccc(C(=O)NC3CCC(C)CC3)c2)CC1` (stereo not drawn) it was 3.29% (inactive); in that of `COc1ccc(Br)cc1/C=N/Nc1ccc(S(=O)(=O)Nc2ccccc2C(=O)O)cc1[N+](=O)[O-]`, 21.5% (inactive); in that of `Cc1cc(C)nc(N/N=C/c2ccc([N+](=O)[O-])o2)n1`, 22.3% (inactive). In the case of `O=c1[nH]c2ccccc2s1` it was 1.69% (inactive); in that of `CCCCCCCCCCCCCCCC(=O)OC/C=C(C)/C=C/C=C(C)/C=C/C1=C(C)CCCC1(C)C`, 4.1% (inactive); in that of `CCOC(=O)C1CCCN(C(=O)c2ccc(C)c(F)c2)CC1` (stereo not drawn), 10.1% (inactive). In the case of `CCOCCCn1c(NN)nc2ccccc2c1=O` it was 0.12% (inactive). As for `Cc1ccc(C(=O)N/C(=C/c2ccc(-c3cccc([N+](=O)[O-])c3)o2)C(=O)NCCCN(C)C)cc1`, the inhibition was 17.4% (inactive). For the compound `CC(C)CC(=O)N=C1SC2CS(=O)(=O)CC2N1CCc1ccccc1` (stereo not drawn), the inhibition is -0.28% (inactive). `Cn1c2ccc(F)cc2c2nnc(NN)nc21`: the inhibition was -8.09% (inactive).

For `O=C(Nc1ccc(C(=O)O)c(O)c1)c1ccccc1`, the inhibition is 0.26% (inactive). In the case of `O=C(OCC(=O)N1CCN(c2ccccc2)CC1)c1ccc([N+](=O)[O-])s1` it was 57% (active). As to `CCOC(=O)C(CC)Sc1ncnc2c1nnn2-c1ccc(F)cc1` (stereo not drawn), the inhibition is 14.5% (inactive). Consider `CN1CCc2ccccc2C1Cc1ccccc1NC(=O)c1sc2ccccc2c1Cl` (stereo not drawn), for which the inhibition is 0.2% (inactive).

Take `O=C(COc1ccccc1)N1CCc2ccccc2C1`: the inhibition was 44.4% (active). `Cc1cc([N+](=O)[O-])c(NC2CCCCC2)c([N+](=O)[O-])c1`: the inhibition is 11% (inactive). In the case of `Cc1[nH][nH]c(=O)c1C(c1ccc(-c2ccc(Cl)cc2)o1)c1c(C)[nH][nH]c1=O` it was 49.8% (active); in that of `COC(=O)Cn1c2ccc(C)cc2c2nc(C)sc21`, 14.2% (inactive). Consider `O=C(COC(=O)c1ccc([N+](=O)[O-])o1)NC12CC3CC(CC(C3)C1)C2`, for which the inhibition is 81.4% (active). In the case of `Cc1nc(SCC(=O)c2ccccc2)c([N+](=O)[O-])[nH]1` it was 10.2% (inactive); in that of `O=[N+]([O-])c1ccccc1NCc1ccccc1Cl`, 20.6% (inactive); in that of `O=C(Nc1cc2c3c(c1)C1CCCC1CN3CC1CCCC21)c1ccc([N+](=O)[O-])cc1` (stereo not drawn), 24.6% (inactive).

As to `CCCCNCCS(=O)(=O)NCc1ccccc1`, the inhibition was 26.8% (inactive). The figure for `CCOC(=O)CNC(=O)N1c2ccccc2Sc2ccccc21` is 16.6% (inactive); for `CCOc1cc(NC(=O)c2ccccc2C(=O)O)c(OCC)cc1NC(=O)c1ccccc1F` it is -3.99% (inactive). Consider `CC1(C)Cc2cccc(OCC(=O)Nc3nccs3)c2O1`, for which the inhibition was 2.41% (inactive). In the case of `O=P(O)(CP(=O)(c1ccccc1)c1ccccc1)c1ccccc1O`, the inhibition was 13.6% (inactive).

On to `O=C(c1cccc(F)c1)N1CCN(c2ccc([N+](=O)[O-])c3cccnc23)CC1`, for which the inhibition is 16.9% (inactive). Regarding `Cc1cccc(OCC(=O)NC(=S)Nc2ccccc2N2CCOCC2)c1`, the inhibition was 13% (inactive). Take `CN1CCN(S(=O)(=O)c2ccc(N3CCN(c4ccccc4O)CC3)c([N+](=O)[O-])c2)CC1`: the inhibition was 29.3% (inactive). The figure for `CC1(C)C2CCC1(C)C(OC(=O)c1ccc(O)cc1)C2` (stereo not drawn) is 18.1% (inactive). The figure for `COc1ccc(C(=O)c2c3ccc([N+](=O)[O-])cc3[n+]([O-])n2CCCN)cc1` is 70.5% (active); for `CCN1CCC2(CC1)N=C(c1ccc(F)cc1)C(=S)N2C(=O)c1ccc(C)cc1` it is 54.5% (active). For the compound `Cc1cc(C)c(/C=C2\C(=O)Nc3ccccc32)[nH]1`, the inhibition was 11.5% (inactive).

On to `CC(C)[C@H](NC(=O)N1CC(=O)Nc2ccccc21)C(=O)N[C@@H](Cc1c[nH]c2ccccc12)C(=O)O`, for which the inhibition was 15% (inactive).

Turning to `O=C1CC(c2ccccc2)=NN1c1ccc([N+](=O)[O-])cc1`, the inhibition was 46.5% (active).

`COc1ccc(-c2[nH][nH]c(=O)c2NC(=O)c2ccc([N+](=O)[O-])cc2)cc1`: the inhibition was 34.5% (inactive). The figure for `CCc1cccc(C)c1NC(=O)COC(=O)CC1CCCC1` is 29.1% (inactive).

In the case of `CCC(C)[C@H](NC(=O)N1c2ccccc2NC(=O)[C@@H]1C(C)C)C(=O)N[C@@H](Cc1ccccc1)C(=O)O` (stereo partly drawn), the inhibition was 7.29% (inactive). The figure for `Cc1sc2ccccc2c1CNC[C@H]1O[C@@H](n2ccc(=O)[nH]c2=O)[C@H](O)[C@@H]1O` is 8.62% (inactive); for `CN(c1ccc(C(=O)N2CCc3ccccc3C2)cc1)S(C)(=O)=O` it is 42.8% (active); for `CCc1ccc(-c2nnn(Cc3nn[nH]n3)n2)cc1` it is 10.7% (inactive). The figure for `c1coc(-c2nc3nc4ccccc4n3nc2-c2ccco2)c1` is 20.6% (inactive); for `CC(C)Cc1nnc(NC(=O)CCC(=O)Nc2ccc3cn[nH]c3c2)s1` it is 2.31% (inactive). The figure for `Nc1ccc2nc3c(=O)[nH]c(=S)[nH]c3nc2c1` is 26.8% (inactive).

On to `COc1cc(C(=S)N2CCOCC2)cc(OC)c1OC(=O)c1cc([N+](=O)[O-])cc([N+](=O)[O-])c1`, for which the inhibition is 26.8% (inactive). The figure for `Oc1ccc(N=Cc2sc3ccccc3c2Cl)cc1` is 11.3% (inactive); for `Cc1ccc(C(=O)N/N=C\c2cc(Br)c(Br)o2)cn1` it is 6.43% (inactive); for `CCOC(=O)/C(=N\Nc1ccccc1[N+](=O)[O-])c1csc(Nc2ccccc2)n1` it is 15% (inactive). As to `O=C(Cc1ccccc1)NC(=S)Nc1ccc(N2CCCCC2)cc1`, the inhibition was 11.4% (inactive). The figure for `CCN(CC)C(=O)CCC(=O)Nc1ccc(C(=O)OC)cc1` is 8% (inactive); for `NN=C(NN=Cc1ccccc1)c1ccccc1` it is 43.8% (active). As for `CC/C(=N/Nc1ccccc1)c1cnnc(SC)n1`, the inhibition was 16.1% (inactive).

Take `COc1ccc(S(=O)(=O)Nc2ccc3cn[nH]c3c2)cc1[N+](=O)[O-]`: the inhibition was 14.1% (inactive). `O=C(NCCCN1CCN(c2ccc(F)cc2)CC1)Nc1ccc([N+](=O)[O-])cc1`: the inhibition was 31.9% (inactive). The figure for `Cc1ccccc1NCC(=O)N/N=C\c1ccc([N+](=O)[O-])s1` is 31.1% (inactive). For `CC1CCN(c2ccc([N+](=O)[O-])c(SCCO)c2)CC1`, the inhibition was 19.1% (inactive).

Regarding `CCc1ccccc1NC(=O)[C@@H]1CCC(=O)N1C1OC(=O)c2c1ccc(OC)c2OC` (stereo partly drawn), the inhibition is 13.7% (inactive).

On to `O=[N+]([O-])c1ccc(C=Nc2ccc(Cl)cc2Cl)s1`, for which the inhibition was 14.4% (inactive). The figure for `CCN=C1SC(CC(=O)Nc2ccc(C)cc2)C(=O)N1CC` (stereo not drawn) is 12.9% (inactive); for `COc1cccc(N(CC(=O)NCCSc2ccccn2)S(C)(=O)=O)c1` it is 3.26% (inactive); for `CCOc1ccc(NCCC(=O)c2ccc3c(c2)OCO3)cc1` it is 23.6% (inactive). On to `CCCC1CCC(=NNC(=S)NCCc2ccccc2)CC1` (stereo not drawn), for which the inhibition was 5.71% (inactive). Consider `O=c1[nH]n2c(=O)c3c([nH]c2c1N=Nc1ccccc1)CCC3`, for which the inhibition was 25.4% (inactive).

For `CN1C(=O)/C(=C/C=C2\SCCN2C)OC1=S`, the inhibition is 29.4% (inactive).
